Measured values reported in PubChem BioAssay.
Activity calls are given as the source filed them.

How the values were obtained:
[1] = binders of probe aFSTL3 on microarray, primary screen, stem cell growth factor project, biochemical, small-molecule microarray, fluorescence 635/667 (AID 1064); details: higher = more signal;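 also: measures binding of the biotinylated anti-FSTL3 antibody to printed compounds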
[2] = binders from COS7 lysate, DM2A8 probe, primary screen, torsin A project, cell lysate, small-molecule microarray, fluorescence 635/667 (AID 1065); details: higher = more signal, COS7 lysate expressing mutant human TOR1A
[3] = binders of probe aFGF2 on microarray, primary screen, stem cell growth factor project, biochemical, small-molecule microarray, fluorescence 635/667 (AID 1067); details: higher = more signal;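 also: measures binding of biotinylated aFGF2 protein to printed compounds on slides; z-score merges feature fluorescence and signal-to-noise across triplicate slides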
[4] = binders of probe aFGF10 on microarray, primary screen, stem cell growth factor project, biochemical, small-molecule microarray, fluorescence 635/667 (AID 1071); details: higher = more signal;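 also: score merges 667 nm spot intensity and signal to noise from triplicate slides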
[5] = target: Neurogenic locus notch homolog protein 2 (Homo sapiens) (UniProt Q04721); test: Notch2 binders on small-molecule microarrays, primary screen, biochemical, small-molecule microarray, 635 nm fluorescence, stem cell growth factors (AID 1073); details: Notch2 binding, higher = more signal
Neurogenic locus notch homolog protein 2 (Homo sapiens), sequence (Q04721 whole entry, looked up, canonical isoform): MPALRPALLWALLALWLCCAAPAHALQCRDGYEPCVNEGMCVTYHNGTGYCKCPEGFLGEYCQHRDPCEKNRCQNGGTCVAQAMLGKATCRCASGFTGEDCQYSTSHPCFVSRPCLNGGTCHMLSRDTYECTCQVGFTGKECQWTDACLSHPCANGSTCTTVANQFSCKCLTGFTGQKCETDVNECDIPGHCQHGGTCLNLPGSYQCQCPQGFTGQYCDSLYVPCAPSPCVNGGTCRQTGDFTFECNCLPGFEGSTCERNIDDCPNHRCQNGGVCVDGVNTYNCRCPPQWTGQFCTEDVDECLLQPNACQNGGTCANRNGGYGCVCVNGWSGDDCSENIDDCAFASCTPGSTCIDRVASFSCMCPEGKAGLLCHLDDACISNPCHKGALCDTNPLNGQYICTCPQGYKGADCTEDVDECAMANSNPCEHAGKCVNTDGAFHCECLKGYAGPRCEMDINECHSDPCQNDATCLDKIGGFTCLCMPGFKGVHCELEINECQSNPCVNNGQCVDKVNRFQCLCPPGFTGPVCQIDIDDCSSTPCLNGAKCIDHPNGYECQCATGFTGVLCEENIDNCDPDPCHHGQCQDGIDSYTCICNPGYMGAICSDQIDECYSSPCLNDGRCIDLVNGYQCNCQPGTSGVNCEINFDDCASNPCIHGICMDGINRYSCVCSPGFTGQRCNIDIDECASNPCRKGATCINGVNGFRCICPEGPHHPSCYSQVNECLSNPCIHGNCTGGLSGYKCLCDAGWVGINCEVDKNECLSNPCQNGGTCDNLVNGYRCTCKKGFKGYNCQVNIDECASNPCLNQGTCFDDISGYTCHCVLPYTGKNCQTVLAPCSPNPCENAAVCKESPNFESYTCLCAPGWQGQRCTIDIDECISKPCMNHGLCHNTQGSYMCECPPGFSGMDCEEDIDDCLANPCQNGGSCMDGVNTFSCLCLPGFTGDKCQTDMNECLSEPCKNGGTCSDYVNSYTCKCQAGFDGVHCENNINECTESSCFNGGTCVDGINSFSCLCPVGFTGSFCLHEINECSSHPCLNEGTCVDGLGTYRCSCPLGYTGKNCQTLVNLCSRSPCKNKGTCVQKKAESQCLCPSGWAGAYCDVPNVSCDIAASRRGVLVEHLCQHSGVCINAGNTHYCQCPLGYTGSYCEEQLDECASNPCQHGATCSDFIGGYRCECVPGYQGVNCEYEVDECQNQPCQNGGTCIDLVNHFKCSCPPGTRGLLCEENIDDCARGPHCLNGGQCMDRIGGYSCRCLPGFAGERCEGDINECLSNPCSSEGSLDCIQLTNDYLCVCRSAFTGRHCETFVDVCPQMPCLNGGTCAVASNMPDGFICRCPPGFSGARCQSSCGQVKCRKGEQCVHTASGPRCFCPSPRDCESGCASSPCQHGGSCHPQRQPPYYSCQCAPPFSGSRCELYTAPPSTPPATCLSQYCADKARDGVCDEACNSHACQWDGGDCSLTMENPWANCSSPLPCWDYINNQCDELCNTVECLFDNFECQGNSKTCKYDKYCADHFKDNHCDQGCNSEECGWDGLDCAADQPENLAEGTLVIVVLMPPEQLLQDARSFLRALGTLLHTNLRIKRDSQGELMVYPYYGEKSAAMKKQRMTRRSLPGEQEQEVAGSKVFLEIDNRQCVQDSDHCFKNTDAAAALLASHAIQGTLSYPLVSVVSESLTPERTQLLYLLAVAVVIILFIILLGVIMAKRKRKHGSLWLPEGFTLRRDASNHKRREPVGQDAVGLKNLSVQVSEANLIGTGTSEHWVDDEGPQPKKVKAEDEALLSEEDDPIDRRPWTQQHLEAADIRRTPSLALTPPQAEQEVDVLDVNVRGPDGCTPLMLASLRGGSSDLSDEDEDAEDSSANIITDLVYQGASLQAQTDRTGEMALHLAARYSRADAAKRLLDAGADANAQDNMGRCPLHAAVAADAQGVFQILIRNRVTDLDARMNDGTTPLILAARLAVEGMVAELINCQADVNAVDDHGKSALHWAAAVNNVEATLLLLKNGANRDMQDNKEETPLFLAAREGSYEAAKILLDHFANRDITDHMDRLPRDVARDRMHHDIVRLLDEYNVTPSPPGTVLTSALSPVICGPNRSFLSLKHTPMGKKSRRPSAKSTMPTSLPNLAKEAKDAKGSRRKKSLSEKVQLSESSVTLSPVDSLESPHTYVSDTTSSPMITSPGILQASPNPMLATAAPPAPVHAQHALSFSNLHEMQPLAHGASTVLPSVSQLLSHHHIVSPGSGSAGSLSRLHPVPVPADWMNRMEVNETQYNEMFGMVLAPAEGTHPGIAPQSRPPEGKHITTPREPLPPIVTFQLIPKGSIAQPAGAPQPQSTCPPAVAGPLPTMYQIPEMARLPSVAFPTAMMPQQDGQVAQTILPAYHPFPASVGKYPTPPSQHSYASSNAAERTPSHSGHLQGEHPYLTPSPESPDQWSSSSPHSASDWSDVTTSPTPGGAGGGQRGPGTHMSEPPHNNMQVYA

[6] = target: Pro-neuregulin-1, membrane-bound isoform (Homo sapiens) (UniProt Q02297); test: NRG1 binders on small-molecule microarrays, primary screen, psychiatric disease protein project, biochemical, small-molecule microarray, fluorescence 635/667 (AID 1075); details: NRG1 binding, 635 nm fluorescence, higher = more signal;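 also: score combines 667 nm spot fluorescence with signal to noise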
Pro-neuregulin-1, membrane-bound isoform (Homo sapiens), sequence (Q02297 whole entry, looked up, the tested form may be a part, canonical isoform): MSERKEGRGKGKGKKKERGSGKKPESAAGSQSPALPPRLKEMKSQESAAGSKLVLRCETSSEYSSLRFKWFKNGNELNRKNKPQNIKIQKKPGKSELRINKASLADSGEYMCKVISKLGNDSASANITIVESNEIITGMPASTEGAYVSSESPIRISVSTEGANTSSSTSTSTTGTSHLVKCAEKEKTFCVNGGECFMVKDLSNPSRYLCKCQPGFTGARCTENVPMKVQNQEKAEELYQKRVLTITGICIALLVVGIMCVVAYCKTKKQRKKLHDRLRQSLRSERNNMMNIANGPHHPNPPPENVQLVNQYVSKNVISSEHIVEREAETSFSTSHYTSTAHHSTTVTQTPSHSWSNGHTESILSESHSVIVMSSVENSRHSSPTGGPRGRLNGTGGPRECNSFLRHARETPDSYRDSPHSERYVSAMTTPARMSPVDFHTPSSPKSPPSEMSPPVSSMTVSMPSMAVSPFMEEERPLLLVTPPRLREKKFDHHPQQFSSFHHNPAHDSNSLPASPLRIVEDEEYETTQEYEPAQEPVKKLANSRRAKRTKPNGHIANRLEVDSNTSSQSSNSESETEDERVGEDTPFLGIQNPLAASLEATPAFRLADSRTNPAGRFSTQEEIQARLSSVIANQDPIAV

[7] = system: Neuregulin-1 EGF-like domain; test: binders of neuregulin-1 EGF-like domain, primary screen, biochemical, small-molecule microarray, 635 nm fluorescence (AID 1081); details: small-molecule microarray binding, higher = more signal;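 also: binding of the protein to compounds printed on small-molecule microarray slides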
[8] = FRG1 promoter luciferase signal modulators, primary screen, FRG1 inhibition for FSHD, cell-based, C2C12 myotubes, firefly/Renilla luciferase, luminescence (AID 1084); details: higher = more signal, called active from +8 up or from −8 down
[9] = binders of probe aFST on microarray, primary screen, stem cell growth factor project, biochemical, small-molecule microarray, fluorescence 635/667 (AID 1086); details: higher = more signal;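 also: score merges 667 nm fluorescence with signal-to-noise of each printed compound spot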
[10] = binders of probe aHhip on microarray, primary screen, stem cell growth factor project, biochemical, small-molecule microarray, fluorescence 635/667 (AID 1087); details: higher = more signal;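 also: score merges spot fluorescence at 667nm with spot signal to noise ratio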

| Structure (SMILES) | composite z-score [1] | composite z-score [2] | composite z-score [3] | composite z-score [4] | composite z-score [5] | composite z-score [6] | composite z-score [7] | z-score [8] | composite z-score [9] | composite z-score [10] |
| --- | --- | --- | --- | --- | --- | --- | --- | --- | --- | --- |
| COCCOC(=O)N1C(=O)[C@@]2(c3cc(C#CC4=CCCCC4)ccc31)[C@H](c1ccc(O)cc1)N1[C@H](c3ccccc3)[C@H](c3ccccc3)OC(=O)[C@H]1[C@@H]2C(=O)NC[C@H](O)c1ccccc1 | -0.217 | 0.167 | 0.0059 | 0.824 | 1.18 | 1.3 | 1.2 | 0.675 (inactive) | 0.443 | -0.174 |
| CN(C)CCCCCCNC(=O)[C@@H]1C[C@@H]2C(=O)N[C@@H](CCCCN)C(=O)N2[C@@H]1c1ccc(O)cc1 | 3.77 | 1.82 | 0.939 | 1.2 | 1.65 | 2.91 | 1.53 | 0.918 (inactive) | 3.81 | 3.69 |
| C=C[C@@H](C)[C@@H](OC(=O)Nc1ccc(SC)cc1)c1ccc(OCCO)cc1 | 0.004 | 0.81 | 0.0918 | 0.447 | -0.202 | 1.41 | 1.26 | 10.5 (active) | 0.051 | 0.0373 |
| C=C(/C(=C/C[C@H](OC(=O)c1ccncc1)c1cccc(OCCO)c1)c1cnc2ccccc2c1)C(C)C | 0.0581 | 0.857 | -0.0448 | 1.34 | 1.41 | 1.07 | 0.884 | -2.64 (inactive) | 0.157 | 0.0695 |
| C=CCC(OC(C)=O)[C@@H]1[C@@H](N(Cc2ccc(-c3ccccc3)cc2)C(=O)c2ccc(C)cc2)c2cc(OCCCO)ccc2N1C(=O)Cc1ccc2ccccc2c1 (stereo not given in full) | -0.377 | -0.221 | -0.107 | 0.0733 | 0.0573 | -0.283 | -0.422 | -2.08 (inactive) | 0.203 | -0.134 |
| CCCNC(=O)[C@@]1(Sc2ccc(C)cc2)CC(=O)N(C2CCCCC2)[C@@H]1c1ccc(CO)cc1I | 0.152 | 0.481 | -0.0788 | 0.182 | 0.517 | 0.772 | 1.25 | -3.57 (inactive) | -0.0962 | -0.383 |
| COCCOC(=O)N1C(=O)[C@@]2(c3ccccc31)[C@H](c1ccccc1OCCO)N1[C@H](c3ccccc3)[C@H](c3ccccc3)OC(=O)[C@H]1[C@@H]2C(N)=O | -0.299 | 0.692 | -0.0015 | 0.725 | 1.23 | 0.133 | 1.3 | -2.08 (inactive) | 0.971 | -0.0645 |
| C=C/C=C/[C@@H]1C(=C)CN([C@@H](Cc2ccccc2)C(=O)OC)[C@H]1[C@@H](O)Cc1ccccc1 | -0.252 | 0.814 | -0.109 | 0.34 | 0.186 | 0.404 | 1 | -0.661 (inactive) | 0.101 | -0.0645 |
| COC(=O)C1=CC(CCCO)=CC(C)N(Cc2cccc(OC(F)(F)F)c2)C=C1C(=O)OC (stereo not given) | -0.385 | -0.383 | -0.0667 | 0.157 | 0.412 | 2.05 | 1.21 | -0.181 (inactive) | 0.577 | -0.0994 |
| C=C(CCCC)C(=O)CC[C@H](OC(=O)c1ccccc1-c1ccccc1C(=O)O)c1ccccc1OCCO | -0.0134 | 0.814 | -0.149 | 0.76 | -0.331 | 1.06 | 1.07 | -1.42 (inactive) | -0.214 | -0.249 |
| COc1ccc([Si](C)(C)[C@H]2[C@H](CCO)O[C@@]3(C(=O)N(Cc4ccc(N5C(=O)c6ccccc6Oc6ccccc65)cc4)c4ccccc43)[C@@H]2C)cc1 | 0.603 | -0.352 | -0.081 | 0.251 | -0.389 | 0.0473 | 0.644 | -3.69 (inactive) | -0.601 | -0.284 |
| [N-]=[N+]=Nc1ccccc1C[C@]1(C(=O)NCc2ccccc2)COC(c2ccc(OCCCO)cc2)=N1 | 0.191 | 0.666 | 0.113 | 1.27 | 0.777 | 1.24 | 1.21 | -1.36 (inactive) | 0.892 | -0.207 |
| CCOC(=O)C=Cc1cc(F)ccc1O | 0.0251 | 0.17 | 0.0087 | 0.207 | -0.0641 | -0.0469 | 0.398 | 0.808 (inactive) | -0.0919 | 0.0524 |
| O=C(O)[C@H]1C[C@H]2C(=O)N[C@@H](Cc3ccccc3)C(=O)N2[C@H]1c1cccc(OCCO)c1 | 0.07 | 0.96 | -0.0246 | 0.495 | -0.116 | 0.154 | 1.44 | 5.68 (inactive) | 0.309 | 0.188 |
| C=C(COC)C(=O)CC[C@H](OC(=O)c1cccnc1)c1ccc(CO)o1 | -0.403 | -0.049 | -0.124 | 0.842 | 0.574 | 0.57 | 1.12 | 0.292 (inactive) | 0.34 | -0.0994 |
| COc1ccc(C(=O)Nc2cccc(CN3C(=O)[C@]4(O[C@H](CCn5cc([C@H](O)c6ccccc6)nn5)[C@@H]([Si](C)(C)c5ccc(OC)cc5)[C@@H]4C)c4ccccc43)c2)cc1 | 0.243 | -0.505 | -0.0709 | 0.266 | -0.122 | 1.04 | 0.933 | -0.454 (inactive) | 0.0644 | -0.0618 |
| COC(=O)[C@@]1(Cc2ccc(F)cc2)[C@H]2c3cc(C(=O)N4CCCC4)n(CC4CC4)c3C[C@H]2CN1C(=O)c1ccccc1 | 0.349 | 0.149 | 0.0274 | 0.427 | 1.72 | 2.05 | 1.06 | 0.108 (inactive) | 1.61 | 0.0274 |
| CCN(CC)c1ccc(N2CC=CC34O[C@@H]5C=CCCOC(=O)C5[C@H]3C(=O)N(CCO)[C@@H]4C2=O)cc1 (stereo not given in full) | 0.171 | -0.981 | -0.18 | -0.463 | -0.894 | -0.684 | 1.52 | -0.329 (inactive) | -0.209 | -0.137 |
| C=CCC(OC(C)=O)[C@@H]1[C@@H](N(Cc2ccc(-c3cccc(C(F)(F)F)c3)o2)C(=O)c2ccc(C)cc2)c2cc(OCCCO)ccc2N1C(=O)Cc1ccc(OC)cc1 (stereo not given in full) | 0.002 | -0.315 | -0.0639 | 0.0732 | -0.489 | -0.0798 | -0.986 | -0.287 (inactive) | 0.382 | 0.0373 |
| CC(C)[Si]1(C(C)C)OCc2cc(-c3ccc(-c4ccc(Cl)c(Cl)c4)o3)nc(CCc3ccccc3)c21 | 0.0051 | -0.217 | -0.0332 | -0.175 | -0.412 | 0.572 | 0.261 | 0.999 (inactive) | -0.0731 | -0.201 |
| C=C(CCCC)C(=O)CC[C@H](OC(C)=O)c1ccc(OCCO)cc1 | -0.222 | -0.0212 | -0.214 | -0.253 | -0.989 | -0.189 | -0.67 | 0.38 (inactive) | -0.358 | 3.01 |
| COCCOC(=O)N1C(=O)[C@@]2(c3cc(C#CC4(O)CCCCCC4)ccc31)[C@H](c1ccc(OCCO)cc1)N1[C@H](c3ccccc3)[C@H](c3ccccc3)OC(=O)[C@H]1[C@@H]2C(=O)Nc1nc2ccccc2s1 | 0.676 | 0.54 | -0.0234 | 0.874 | 1.32 | 0.526 | 1.04 | 3.79 (inactive) | 1.08 | 0.245 |
| COC(=O)[C@@]1(Cc2ccccc2CN=[N+]=[N-])N=C(c2ccc(OCCCO)cc2)O[C@H]1c1ccccc1 | 1.4 | -0.0284 | 0.118 | -0.774 | -0.0293 | 0.532 | 1.2 | -2.17 (inactive) | 0.187 | -0.451 |
| O=C1NC(=O)C2C1C=CC(C(O)c1ccccn1)N2Nc1ccc(Cl)cc1Cl (stereo not given) | -0.0358 | -0.0795 | -0.0132 | 0.895 | 1.16 | 1.36 | 0.626 | 0.362 (inactive) | 0.737 | 0.154 |
| CC(C)CCC[C@@H](C)[C@H]1CC[C@@]2(C)C3=C(CC[C@]12C)[C@@]1(C)CC[C@H](OC(=O)c2ccccc2)C(C)(C)C1CC3 (stereo not given in full) | -0.438 | 0.299 | -0.0916 | 0.157 | 0.474 | 0.0304 | -0.0239 | -0.374 (inactive) | 0.526 | 0.93 |
| [N-]=[N+]=NCc1ccccc1[C@H]1OC(c2ccc(OCCCO)cc2)=N[C@@]1(Cc1ccccc1)C(=O)NCCN1CCOCC1 | -0.714 | 0.614 | -0.0627 | 1.09 | 1.49 | 1.34 | 1.23 | -0.731 (inactive) | 0.213 | -0.0994 |
| COC(=O)[C@@]1(Cc2ccccc2)[C@H]2c3cc(C(=O)N(C)C)n(CCn4cc([N+](=O)[O-])nc4C)c3C[C@H]2CN1C(=O)c1ccccc1 | 0.0989 | 0.227 | -0.045 | 0.861 | 1.23 | 0.204 | 1.2 | -0.0393 (inactive) | 0.928 | -0.281 |
| Cc1ccccc1C(O)C1C=CC2C(=O)N(c3ccccc3)C(=O)C2N1Nc1ccc([N+](=O)[O-])cc1 (stereo not given) | -0.0848 | 0.804 | -0.0271 | 0.681 | 1.07 | 1.87 | 1.27 | -1.24 (inactive) | 0.886 | -0.189 |
| Cc1cccc([C@H]2C[C@H]3C(Br)=C[C@@H]2C(=O)[C@]32CO2)c1 | 0.165 | 0.0316 | -0.182 | -0.228 | -0.0632 | -0.424 | -0.779 | 1.02 (inactive) | -0.264 | -0.0169 |
| COC(=O)[C@@]1(Cc2ccc(OC)cc2)[C@H]2c3cc(C(=O)N4CCCC4)n(Cc4ccc(S(C)(=O)=O)cc4)c3C[C@H]2CN1C(=O)c1ccccc1 | 0.438 | -0.208 | 0.296 | 0.587 | 1.59 | 2.07 | 1.31 | 0.862 (inactive) | 1.25 | 0.0053 |
